Shown are actives, neighbours in structure and some others; about 5.7% of the full set was active somewhere.
KB-3-1 cytotox = kills parental KB-3-1 adenocarcinoma cells; KB-3-1 viability, CellTiter-Glo ATP luminescence, 72 h; Potency, µM (highest dose often 46.1 µM), usual class: cytotoxic; 400,000 compounds, 1.4% hits; AID 1347075; further: nearly all actives have a fitted effect of over 60% in size
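Using CellTiter-Glo luminescence, growth of non-resistant KB-3-1 adenocarcinoma cells is assessed 72 h after pin-tool compound addition at 37 °C. Normalized responses across the concentration series yield fitted curves.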
HT1080 IDH1KD tx = kills HT-1080 cells with IDH1 knockdown; Potency, µM (highest dose often 46.1 µM), inactives show top-dose activity, negative = toxicity, usual class: cytotoxic; AID 686971; 360,000 compounds, 2% hits; HT-1080 IDH1 knockdown viability, ATP luminescence, 48 h;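 further: 0% = DMSO wells and -100% = cell-free medium wells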
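CellTiter-Glo luminescence after 48 h compound exposure at 37 degrees C of IDH1-knockdown HT-1080 cells in 5% FBS RPMI. %Activity scaled between DMSO wells and cell-free media wells, with curves fitted and assigned curve classes.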
KB-V1 cytotox = kills drug-selected multidrug resistant KB-V1 cells; KB-V1 MDR cells viability, CellTiter-Glo, 72 h; Potency, µM (doses to about 46.1 µM), most hits filed as cytotoxic; 400,000 compounds, 3.4% hits; further: nearly all actives have a fitted effect of over 60% in size
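KB-V1 MDR subline cells in DMEM (phenol-red free, 10% FBS) exposed to compounds in qHTS concentration series for 72 h at 37 degrees C. Viability read by CellTiter-Glo luminescence; concentration-effect curves fitted after normalization and correction.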
HT1080NT lethal = kills 2HG-producing HT-1080-NT fibrosarcoma cells; HT-1080-NT fibrosarcoma viability, CellTiter-Glo ATP luminescence, 48 h; Potency, µM (top dose mostly 46.1 µM), without a hit: at the top dose activity, negative = less viability, hits mostly cytotoxic; 360,000 compounds, 1.6% hits; AID 686970;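 further: NT is the 2HG producing partner of a matched IDH1 knockdown line; 0% = DMSO-treated cells and -100% = media-only wells without cells; nearly all actives have a fitted effect of over 55% in size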
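Compounds were tested in concentration-response format on HT-1080-NT cells for 48 hours at 37 degrees C. Cell viability came from CellTiter-Glo luminescence; curves were classified by r2, response magnitude and activity.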
An asterisk follows results filed as active; i = inactive; ? = inconclusive; nt = no result given; ! = a repeat was not active; [ ] = dose if it differs, or a comment. The call rests on the fitted dose curve; in most records, active means well fitted curve in the direction sought with a large enough effect; inconclusive means small, poorly fitted or top-dose-only effect, or another doubt; inactive means no such curve, though single readings can be large; an effect the other way counts as inactive or inconclusive. Unless noted, on the % scale 0 is the no-effect control and ±100 the full control effect; potency means the concentration at half of the fitted maximal effect.

SMILES	KB-3-1 cytotox	HT1080 IDH1KD tx	KB-V1 cytotox	HT1080NT lethal
CSCC[C@H](NC(=O)c1cccc([N+](=O)[O-])c1C)c1nc2ccccc2[nH]1	i	1%	16µM*	-9%
O=C(CSc1nc(=O)n2cc(Cl)ccc2n1)Nc1cccc2ccccc12	?	-14%	26µM*	?
COc1ccc(C(=O)C[n+]2cccc3cc(OC)ccc32)cc1	16µM*	-9%	i	-16%
O=c1c2ccccc2nc2n1CCCCC2	i	1%	i	5%
COc1ccc(C(=O)N2CCC(c3ccncc3)CC2)cc1OC	i	nt	i	nt
CCOC(=O)c1c(C)[nH]c(C)c1S(=O)(=O)N(C)CC(=O)Nc1ccc(C)cc1C	i	nt	i	nt
COc1ccc(OC)c(/C=C/c2ccccc2)c1	?	nt	i	nt
COc1ccc(C2=CC(=O)C[C@H](c3ccc(OC)cc3)C2)cc1	i	2%	i	-1%
Cc1cc(C(=O)CSc2nnc(-c3ccccc3)n2C)c(C)n1C	i	17%	7.3µM*	-2%
CCOc1ccccc1NC(=O)C(C)Sc1nc2c(c(=O)[nH]1)CCCC2 (stereo unspecified)	i	nt	i	nt
Cc1ccc(C(=O)N/N=C/c2nc3ccccc3n2C)cc1	?	10µM*	?	8.9µM*
CCCCCCCn1ccc(=N)cc1	4.6µM*	?	i	?
O=C1CC(c2ccco2)Cc2[nH]c(=O)c(C(=O)Nc3ccccc3)cc21 (stereo unspecified)	i	nt	i	nt
COc1ccccc1/C=c1/[nH]c(=O)/c(=C\c2ccccc2OC)[nH]c1=O	i	nt	?	nt
CSCC[C@H](NC(=O)C1CCN(S(=O)(=O)c2ccc(C)cc2C)CC1)c1nc2ccccc2[nH]1	i	-1%	23µM*	-4%
Cc1c(Cl)cccc1NC(=O)c1ccc2c(c1)CCCN2S(C)(=O)=O	i	nt	i	nt
CC(=O)Nc1ccc(NC(=O)Cn2cnc3c(cnn3C(C)(C)C)c2=O)cc1	i	-2%	i	12%
Cc1cc(/C=C/c2ccnc3ccccc23)ccc1N	?	nt	23µM*	nt
COc1ccc(NS(=O)(=O)c2cc(NC(=O)c3sccc3C)ccc2N2CCOCC2)cc1	7.3µM*	-5%	i	?
O=C(NCc1ccc(Cl)cc1)c1cnc2sc(N3CCOCC3)nn2c1=O	i	nt	i	nt
COc1ccc(C(=O)C[n+]2ccc(N(C)C)cc2)cc1	5.2µM*	?	i	-9%
CCC(C)(C)n1nnnc1CN1CCC(c2nc3ccc(C)cc3[nH]2)CC1	i	?	i	-23%
Cc1cc(C(=O)N2CCN(Cc3ccc4c(c3)OCO4)CC2)cs1	i	-3%	15µM*	12%
Cc1ccc(C(=O)Nc2ccc(Cl)c(-c3nc4ncccc4o3)c2)c(C)c1	i	nt	i	nt
C/C(=N\NC(=O)c1c([N+](=O)[O-])c(C)nn1C)c1ccc(NC(=O)c2ccc(C)o2)cc1	i	-8%	i	-12%
SMILES	KB-3-1 cytotox	HT1080 IDH1KD tx	KB-V1 cytotox	HT1080NT lethal
CCC1CCCCN1C(=O)Cn1c(=O)n(-c2ccccc2C(F)(F)F)c(=O)c2c(C)c(C(=O)N(C)C)sc21 (stereo unspecified)	i	nt	i	nt
COc1ccc(O)c(C(=O)c2cc(C(=O)NCCc3ccccc3)c(=O)n(CCc3ccccc3)c2)c1	i	1%	2.1µM*	3%
O=C(CSc1ccc(-c2ccco2)nn1)NCc1ccccc1Cl	i	6%	21µM*	0%
COc1ccc(S(=O)(=O)N2CCN(c3cc(-c4ccccc4)nc4ncnn34)CC2)cc1	?	?	23µM*	-7%
Cc1ccc(NC(=O)c2cc3c(s2)CCCC3)cc1S(=O)(=O)Nc1ccccc1Cl	?	?	?	-4%
Cc1cccc(Cn2cc(S(=O)(=O)c3ccccc3)c(=O)c3cc(F)c(N4CCOCC4)cc32)c1	i	nt	i	nt
Cc1nn(-c2ccc(F)cc2)c(Cl)c1/C=C1\C(=O)Nc2ccccc21	?	5.2µM*	13µM*	?
COc1ccc(CC2S/C(=N/N=C/c3ccccc3O)NC2=O)cc1 (stereo unspecified)	?	-16%	i	-15%
c1ccc(Cc2nn3c(Cn4nnc5ccccc54)nnc3s2)cc1	i	-16%	23µM*	-21%
OCc1nc2ccccc2n1CC(O)Cn1ccc2ccccc21 (stereo unspecified)	?	-8%[9.24 µM]	21µM*	-20%
C#Cc1cccc(Nc2nc(NCc3ccccc3OC)nc3ccsc23)c1	?	?	?	21µM*
Cn1c(CSCc2ccc(Cl)cc2)nnc1SCC(=O)Nc1nccs1	i	-10%	i	-14%
CCn1cc(C(=O)NCc2ccccc2Cl)c(=O)c2cc(S(=O)(=O)N3CCc4ccccc4C3)ccc21	i	nt	i	nt
Cc1ccccc1CN1Cc2cccc3c2[C@H](C=CC3)CC1=O	i	nt	?	nt
CC(=O)/C(=C(/O)c1ccccc1)c1nc2ccccc2[nH]1	i	7%	i	8%
O=C(NCCc1ccccc1Cl)c1ccc2c(=O)n(-c3ccccc3)c(=O)[nH]c2c1	i	nt	i	nt
N#CC1=C(N)Oc2cc3ccccc3cc2C1c1cccnc1 (stereo unspecified)	5.8µM*	5.8µM*	?	6.5µM*
Cc1ccc(Cl)cc1NC(=O)C1CCCN(S(=O)(=O)c2c(C)noc2/C=C/N(C)C)C1 (stereo unspecified)	i	nt	i	nt
COc1ccc(C2=C(N3CCN(c4cccc(C)c4C)CC3)c3ccccc3C2=O)cc1	i	nt	i	nt
CCOc1ncccc1C(=O)Nc1ccc2c(c1)OCO2	?	-11%	?	0%
CCOCCCn1c(C)nc2c(c1=O)c1nc3ccccc3nc1n2CCC1=CCCCC1	?	?	18µM*	?
COc1ccc2cc(-c3cc(C(=O)OCC(=O)NC4CCS(=O)(=O)C4)c4ccccc4n3)ccc2c1 (stereo unspecified)	i	10µM*	i	?
COc1ccc2c(c1)c1nnc(SCCN3CCOCC3)nc1n2C	nt	-9%	nt	-5%
O=C(CSc1nncn2c1cc1occc12)Nc1ccccc1C(F)(F)F	i	nt	i	nt
COC(=O)c1cc(O)cc(OC)c1Oc1cc(C)cc(O)c1C(=O)O	?	?	i	23µM*
CCOC(=O)C1CCCN(Cc2cc(Br)c(OC)cc2OC)C1 (stereo unspecified)	i	-24%	10µM*	-2%
CC(C)c1cc(C(C)C)c(S(=O)(=O)NNC(=O)c2ccncc2)c(C(C)C)c1	i	21%	15µM*	18%
CCn1c(=O)c2cc(C(=O)N(CCCOC(C)C)Cc3ccco3)sc2c2ccccc21	i	nt	?	nt
CC1CC(C)C(=NNC(N)=O)C(C(O)CC2CCC(=O)NC2=O)C1 (stereo unspecified)	12µM*	?	?	-3%
COc1cccc(OC)c1C(=O)Nn1c(-c2cccc(C)c2)nc2ccccc2c1=O	i	1%	i	-25%

Screens as filed in PubChem BioAssay.
